Screens from PubChem BioAssay.
Sampled rows, rich in hits. Any-hit rate of the full collection: about 2.8%.
pPAFAH FP inh = pPAFAH (human) enzyme inhibition | actives 1.5% (n = 330,000) | inhibition, % at 3.39 µM | recombinant pPAFAH, FP-rhodamine probe fluorescence polarization | Q13093;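 active means inhibition above the mean inhibition across the screen plus 3 SD, cut at about 25% in these data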;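 further: inhibitors block binding of the rhodamine activity-based probe so polarization drops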
Target sequence (Q13093 whole entry, looked up): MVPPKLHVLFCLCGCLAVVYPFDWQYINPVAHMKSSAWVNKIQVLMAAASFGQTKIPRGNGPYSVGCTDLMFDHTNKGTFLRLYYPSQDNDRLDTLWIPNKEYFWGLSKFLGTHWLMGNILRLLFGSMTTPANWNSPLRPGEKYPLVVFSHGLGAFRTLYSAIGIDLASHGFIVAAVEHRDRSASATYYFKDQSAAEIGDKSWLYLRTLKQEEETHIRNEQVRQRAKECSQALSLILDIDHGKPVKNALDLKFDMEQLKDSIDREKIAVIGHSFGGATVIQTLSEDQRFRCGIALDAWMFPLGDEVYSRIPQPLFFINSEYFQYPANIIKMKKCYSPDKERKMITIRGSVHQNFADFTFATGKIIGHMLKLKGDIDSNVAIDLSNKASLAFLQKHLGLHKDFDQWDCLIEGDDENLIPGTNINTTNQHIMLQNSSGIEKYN
Fam108B inh = Fam108B inhibition, counter-screen for RBBP9 inhibitors | inhibition, % at 9.51 µM | recombinant Fam108B, FP-Rh probe fluorescence polarization | actives 0.33% (n = 300,000);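 active means inhibition above the screen mean inhibition plus 3 SD, computed separately per campaign, cut at about 18% in these data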;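 further: inhibitors lower polarization as less probe binds the enzyme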
PAFAH1B3 inh = PAFAH1B3 (human) inhibition. Q15102. recombinant PAFAH1B3, FP-rhodamine probe, fluorescence polarization. inhibition, % at 3.39 µM. actives 0.28% (n = 340,000);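 active means inhibition above the screen-wide average of all tested compounds plus 3 SD, cut at about 25% in these data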
PAFAH1B2 FP inh = inhibitors of human PAFAH1B2 | P68402 | recombinant PAFAH1B2, FP-rhodamine activity probe, fluorescence polarization | inhibition, % at 3.39 µM | actives 1.2% (n = 340,000);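 active means inhibition above the mean of all tested compounds plus 3 SD, cut at about 24% in these data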
PME-1 primary = PME-1 (human) inhibition. recombinant PME-1, FP-Rh probe fluorescence polarization. actives 0.53% (n = 320,000). Q9Y570. inhibition, % at 5.9 µM;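 active means inhibition above the campaign mean of all compounds plus 3 SD, cut at about 26% in these data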;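 further: competitive labeling of PME-1 active site by serine hydrolase directed probe; inhibitors block probe labeling so polarization falls and inhibition rises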
PAFAH2 inh = inhibitors of human PAFAH2; Q99487; recombinant PAFAH2, FP-rhodamine activity probe, fluorescence polarization; inhibition, % at 3.39 µM; actives 0.99% (n = 340,000); AID 492956;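 active means inhibition above the mean over all tested compounds plus 3 SD, cut at about 30% in these data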;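 further: inhibitors block probe labeling of enzyme so polarization drops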
Numbers stand for hits; – = inactive; · = no result shown.

SMILES	pPAFAH FP inh	Fam108B inh	PAFAH1B3 inh	PAFAH1B2 FP inh	PME-1 primary	PAFAH2 inh
Oc1cc(NCCN2CCOCC2)cc2cccnc12	–	·	53.8	–	·	–
O=C(O)c1ccc(N=Nc2c(O)[nH]c3ccc(Br)cc23)cc1	–	–	–	33	–	–
S=C1NCCOCCOCCOCCN1	–	–	–	–	–	–
Cc1ccc(S(=O)(=O)N2CCOCC2)cc1C(=O)OCC(=O)c1ccc(Br)cc1	–	·	–	25.8	–	–
Oc1ccc(N=Nc2ccccc2)o1	–	–	–	–	–	–
COc1ccc(S(=O)(=O)N2CCCCCC2)cc1C(=O)NCCOc1ccc(C)cc1	–	–	–	–	28	–
CCc1cccc2c(C(=O)COC(=O)c3ccc([N+](=O)[O-])s3)c[nH]c12	–	–	–	–	28.6	–
Cc1c(NC(=O)COC(=O)COc2ccc(Nc3ccccc3)cc2)c(=O)n(-c2ccccc2)n1C	25	–	–	–	–	–
C[C@H](CO)N1C[C@H](C)[C@@H](CN(C)C(=O)Nc2ccc(C(F)(F)F)cc2)Oc2c(NC(=O)NC3CCCCC3)cccc2C1=O	–	·	–	–	·	–
Cc1ccccc1SCc1noc(C(=O)NCC2CCCO2)c1C(=O)O (centres undefined)	–	–	–	–	–	–
CCOc1ccc(-c2c(C(=O)N/N=C(\C)c3ccco3)nnn2-c2nonc2N)cc1	–	–	–	–	–	–
CC(=O)c1ccc(NC(=O)CCCN2C(=O)COc3ccc(C)cc32)cc1	–	–	–	–	–	–
Cn1c(N)c(C(=O)CSc2nnc(C3CC3)n2-c2ccccc2)c(=O)[nH]c1=O	–	·	–	–	·	–
CC(=O)c1cccc(NC(=O)C(C)OC(=O)CCN=C2NS(=O)(=O)c3ccccc32)c1 (centres undefined)	–	–	86.3	105.7	–	105.9
COc1ccc(N(Cc2ccccc2)N=O)cc1	–	–	–	–	–	–
CC(C)(C)c1ccc(C2=CC(c3ccccc3)n3ncnc3N2)cc1 (centres undefined)	26	–	–	58	–	–
CCc1ccc(N2CSC3=C(C#N)C(c4cccs4)CC(=O)N3C2)cc1 (centres undefined)	–	–	–	–	–	–
CCc1nn(C(C)C(=O)N2CCN(c3ccc(OC)cc3)CC2)c(=O)c2cc3occc3n12 (centres undefined)	–	–	–	–	–	–
C=C(CN(C)C)C(=O)c1ccc2c(c1)OCO2	·	·	–	–	·	–
O=c1c2ccccc2[nH]c2ccc(O)cc12	28.7	–	–	–	–	–
CC(OC(=O)C1=COCCO1)C(=O)Nc1ncc(Cl)cc1Cl (centres undefined)	·	·	–	46.7	·	–
O=C(CSc1nncn1-c1ccccc1)NC1CCCCC1	–	–	–	–	–	–
O=C(CSc1ccc(Cl)cc1)NC1=NN(c2ccccc2)C(=O)C1	32	–	–	96	–	–
Cc1cc(NS(=O)(=O)c2ccc(Nc3nc(-c4sc(NC(=O)c5ccccc5)nc4C)cs3)cc2)no1	69	–	·	·	81	·
COc1ccc(S(=O)(=O)N2CCCCCC2)cc1	–	–	–	–	–	–
SMILES	pPAFAH FP inh	Fam108B inh	PAFAH1B3 inh	PAFAH1B2 FP inh	PME-1 primary	PAFAH2 inh
N#Cc1c(N)nc2c3c(sc(=N)c2c1N)NC(=O)CC3c1c(F)cccc1Cl (centres undefined)	27	–	–	–	63	–
O=c1[nH]c(CN2CCN(c3ccc([N+](=O)[O-])cc3)CC2)nc2ccsc12	–	–	–	32.1	–	–
Cc1ccc(S(=O)(=O)/N=C2\SC(CC(=O)Nc3ccc(F)cc3)C(=O)N2c2ccccc2)cc1 (centres undefined)	–	–	–	32.1	–	–
COC1OC(O)C(NC(=O)C(F)(F)F)CC1O (centres undefined)	·	·	–	–	·	–
O=C1C(CO)C(CO)C(CO)C1CO (centres undefined)	·	·	–	–	·	–
COc1ccc(CN(C)C(=O)CCC(=O)N2CCN(S(=O)(=O)c3ccc(Cl)cc3)CC2)c(OC)c1	·	·	–	27	·	–
OCCN1CCN(CC/C=C2/c3ccccc3Sc3ccc(C(F)(F)F)cc32)CC1	–	–	–	–	–	–
CCOc1ccc(NS(=O)(=O)c2ccc3c(c2)N(C(C)=O)CCO3)cc1	32	–	–	–	–	–
CCN(CC(=O)Nc1ccc(NC(C)=O)cc1)C(=O)c1ccc2c(c1)S(=O)(=O)N=C1CCCCCN12	–	–	–	–	–	–
CN(CC(=O)NCc1ccc(F)cc1)Cc1ccc(Br)cc1	–	–	–	25	–	–
COc1cccc2c(=O)c3cccc(N)c3[nH]c12	30.9	–	–	–	–	–
O=C(O)C(Cc1c[nH]c2ccccc12)NS(=O)(=O)c1ccccc1 (centres undefined)	–	–	–	24	–	–
Cc1ccc(NC(=S)NC(=O)c2ccc(-c3ccc(Cl)cc3)o2)c(O)c1	–	–	–	–	29.8	–
Cc1ccc(C(=O)NC(=S)NNC(=O)c2ccccc2O)cc1	–	–	–	–	–	–
O=C(O/N=C1/CCSc2ccccc21)c1ccc(F)cc1	–	–	–	24.4	–	47.2
Cc1ccc(S(=O)(=O)N(C)C)cc1NC(=O)CSc1nnc(C2CC2)n1C1CC1	–	·	–	–	–	–
N#Cc1c(-c2ccc(Cl)cc2)n(O)c2ccccc12	·	·	–	–	·	–
CSc1ccc(C2NN=C(c3ccccc3)S2)cc1 (centres undefined)	–	–	·	·	–	·
O=C(COC(=O)c1ccc(Br)o1)Nc1cccc(S(=O)(=O)N2CCOCC2)c1	–	·	–	–	·	–
Cn1c(SCc2ccc(Br)cc2)nnc1-c1cccs1	–	–	–	24.4	–	–
Nc1ccn(C2OC(COP(=O)(O)O)C(O)C2O)c(=O)n1 (centres undefined)	·	·	–	–	·	–
